Source: PubChem BioAssay (NCI)
The panel holds about 79,000 compounds, 15% with a hit somewhere; the sample as a whole holds those more often. Calls of active or inactive are those of the source. No stated cut-off is given here; in the data, active means growth inhibition above about 70%; inactive means the rest.

Assays:
[1] = NCI Yeast Anticancer Drug Screen. Data for the mec2-1 strain (AID 157); conditions: S. cerevisiae mec2-1 strain, stronger effect = higher value
Summary of the method: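 Using mec2-1 yeast: add compound, measure growth, express inhibition versus vehicle-treated cultures.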

[2] = NCI Yeast Anticancer Drug Screen. Data for the rad14 strain (AID 159);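 further: 0% = growth of vehicle-treated control cultures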; conditions: S. cerevisiae rad14 strain growth inhibition, stronger effect = higher value
Summary of the method: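 Yeast cells carrying a defined DNA-repair defect were exposed to compounds, and growth inhibition was calculated relative to vehicle-treated control cultures.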

[3] = NCI Yeast Anticancer Drug Screen. Data for the sgs1 mgt1 strain (AID 161);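 further: 0% = growth of cultures given vehicle only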; conditions: S. cerevisiae sgs1 mgt1 strain, stronger effect = higher value
Summary of the method: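 Compounds are added to genetically altered yeast, and growth is compared with cultures given vehicle alone to give percent inhibition.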

[4] = NCI Yeast Anticancer Drug Screen. Data for the CLN2oe strain (AID 163);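 further: 0% = growth of vehicle-only control cultures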; conditions: S. cerevisiae CLN2oe strain, stronger effect = higher value
Summary of the method: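 Whole-cell yeast growth assay. A strain engineered for altered cell-cycle control received compound, and inhibition relative to vehicle-treated cultures was recorded.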

[5] = NCI Yeast Anticancer Drug Screen. Data for the cln2 rad14 strain (AID 165);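 further: 0% = growth equal to vehicle treated cultures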; conditions: S. cerevisiae cln2 rad14 strain, stronger effect = higher value
Summary of the method: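 Yeast strain cln2 rad14, bearing defects in cell cycle control and DNA repair, serves as the test system; values reflect growth inhibition compared with vehicle.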

[6] = NCI Yeast Anticancer Drug Screen. Data for the bub3 strain (AID 167); conditions: S. cerevisiae bub3 mutant strain, stronger effect = higher value
Summary of the method: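 Compounds were applied to a genetically altered yeast strain carrying a cell-cycle control defect. Growth inhibition was scored against vehicle-treated controls.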

[7] = NCI Yeast Anticancer Drug Screen. Data for the wt2 strain (AID 169);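 further: 0% = growth of vehicle-treated yeast cultures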; conditions: S. cerevisiae wt2 strain growth inhibition, stronger effect = higher value
Summary of the method: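 Treated yeast vs. vehicle-treated yeast: growth inhibition determined.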

[8] = NCI Yeast Anticancer Drug Screen. Data for the mlh1 strain (AID 171);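 further: 0% = growth of vehicle-treated control cultures of the same strain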; conditions: S. cerevisiae mlh1 strain growth inhibition, stronger effect = higher value
Summary of the method: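 A yeast strain with a defined genetic lesion serves as the test organism. Cultures receive compound or vehicle, and growth is measured.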

[9] = NCI Yeast Anticancer Drug Screen. Data for the sgs1 strain (AID 173);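 further: 0% = growth of vehicle-only control cultures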; conditions: S. cerevisiae sgs1 mutant, stronger effect = higher value
Summary of the method: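 A genetically defined yeast mutant is incubated with the test compound, and its growth is compared to that of the same strain given vehicle.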

[10] = NCI Yeast Anticancer Drug Screen. Data for the mlh1 rad18 strain (AID 175); conditions: S. cerevisiae mlh1 rad18 strain growth inhibition, stronger effect = higher value
Summary of the method: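 Steps: expose repair-defective yeast to compound; measure growth; express inhibition against vehicle-treated controls.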

[11] = NCI Yeast Anticancer Drug Screen. Data for the rad18 strain (AID 177); conditions: S. cerevisiae rad18 mutant growth inhibition, stronger effect = higher value
Summary of the method: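 Measured value is growth inhibition of a yeast strain bearing a DNA repair alteration, referenced to vehicle-treated cells.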

[12] = NCI Yeast Anticancer Drug Screen. Data for the rad52 strain (AID 147);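 further: 0% = growth of vehicle-treated control cultures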; conditions: S. cerevisiae rad52 mutant growth inhibition, stronger effect = higher value
Summary of the method: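 Here a repair-compromised yeast strain receives each compound; its growth is then quantified and normalised to vehicle-only controls.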

[13] = NCI Yeast Anticancer Drug Screen. Data for the wt1 strain (AID 149);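 further: 0% = growth of vehicle-treated wt1 cultures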; conditions: S. cerevisiae wt1 strain (SPY 50644) growth inhibition, stronger effect = higher value
Summary of the method: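 Yeast wt1 strain exposed to compounds; growth inhibition measured relative to vehicle-treated controls.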

[14] = NCI Yeast Anticancer Drug Screen. Data for the rad50EPP+ strain (AID 151);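 further: 0% = growth of vehicle-treated control cultures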; conditions: S. cerevisiae rad50 mutant strain, stronger effect = higher value
Summary of the method: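 Read-out is yeast growth inhibition relative to vehicle; cells used were the rad50EPP+ strain.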

[15] = NCI Yeast Anticancer Drug Screen. Data for the rad50 strain (AID 155);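 further: 0% = growth of vehicle-only cultures of the same strain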; conditions: S. cerevisiae rad50 strain growth inhibition, stronger effect = higher value
Summary of the method: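 Yeast carrying a defined DNA repair defect were exposed to test compounds, and growth was compared with vehicle-treated controls to give percent inhibition.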

[16] = at 5.0 µM (retest, dose inferred, filed as 0.5)
[17] = at 50.0 µM (retest, dose inferred, filed as 5.0)

Measured: growth inhibition

CC(=O)C1=C(C)O/C(=C/c2cccc(Cl)c2)C1=O
inactive: [2]; at 1.2 µM 7% | [2]; at 3.7 µM 0% | [2]; at 11.0 µM 6% | [2]; at 33.0 µM 10% | [2]; at 100.0 µM 28% | [3]; [16] 10% | [3]; [17] 60% | [3]; at 50.0 µM 10.7% | [4]; at 1.2 µM 5% | [4]; at 3.7 µM 5% | [4]; at 11.0 µM 15% | [4]; at 33.0 µM 29% | [5]; [16] 6% | [5]; [17] 12% | [5]; at 50.0 µM -1.45% | [6]; at 1.2 µM 0% | [6]; at 3.7 µM 12% | [6]; [16] 5% | [6]; at 11.0 µM 18% | [6]; at 33.0 µM 26% | [6]; [17] 47% | [6]; at 50.0 µM -8% | [7]; at 1.2 µM -12% | [7]; at 3.7 µM 6% | [7]; at 11.0 µM 16% | [8]; at 1.2 µM -3% | [8]; at 3.7 µM -4% | [8]; at 11.0 µM 4% | [8]; at 33.0 µM 9% | [9]; at 1.2 µM 2% | [9]; at 3.7 µM 36% | [9]; at 11.0 µM 29% | [9]; at 33.0 µM 39% | [10]; [16] 9% | [11]; at 1.2 µM -7% | [11]; at 3.7 µM 16% | [11]; at 11.0 µM 13% | [11]; at 33.0 µM 28%
active: [1]; at 100.0 µM 96% | [4]; at 100.0 µM 98% | [6]; at 100.0 µM 91% | [7]; at 33.0 µM 71% | [7]; at 100.0 µM 91% | [8]; at 100.0 µM 75% | [9]; at 100.0 µM 95% | [10]; [17] 88% | [10]; at 50.0 µM 91.3% | [11]; at 100.0 µM 99%

O=C1C=CC(=O)N1c1ccc2c(c1)OCO2
active: [12]; at 3.7 µM 94% | [12]; at 11.0 µM 100% | [12]; at 33.0 µM 100% | [12]; at 100.0 µM 100% | [13]; at 3.7 µM 96% | [13]; at 11.0 µM 100% | [13]; at 33.0 µM 100% | [13]; at 100.0 µM 100% | [14]; at 3.7 µM 80% | [14]; at 11.0 µM 99% | [14]; at 33.0 µM 99% | [14]; at 100.0 µM 99% | [15]; at 3.7 µM 86% | [15]; [16] 84% | [15]; at 11.0 µM 99% | [15]; at 33.0 µM 99% | [15]; [17] 97% | [15]; at 50.0 µM 99% | [15]; at 100.0 µM 99% | [1]; at 3.7 µM 76% | [1]; at 11.0 µM 100% | [1]; at 33.0 µM 100% | [1]; [17] 99% | [1]; at 50.0 µM 98.5% | [1]; at 100.0 µM 99% | [2]; at 3.7 µM 99% | [2]; at 11.0 µM 100% | [2]; at 33.0 µM 100% | [2]; at 100.0 µM 100% | [3]; [17] 98% | [3]; at 50.0 µM 99.2% | [4]; at 11.0 µM 100% | [4]; at 33.0 µM 100% | [4]; at 100.0 µM 99% | [5]; [17] 98% | [5]; at 50.0 µM 99% | [6]; at 3.7 µM 90% | [6]; at 11.0 µM 100% | [6]; at 33.0 µM 99% | [6]; [17] 98% | [6]; at 50.0 µM 99.2% | [6]; at 100.0 µM 99% | [7]; at 3.7 µM 99% | [7]; at 11.0 µM 100% | [7]; at 33.0 µM 100% | [7]; at 100.0 µM 100% | [8]; at 11.0 µM 100% | [8]; at 33.0 µM 100% | [8]; at 100.0 µM 99% | [9]; at 3.7 µM 85% | [9]; at 11.0 µM 100% | [9]; at 33.0 µM 100% | [9]; at 100.0 µM 100% | [10]; [17] 97% | [10]; at 50.0 µM 99.2% | [11]; at 11.0 µM 100% | [11]; at 33.0 µM 100% | [11]; at 100.0 µM 99%
inactive: [12]; at 1.2 µM 11% | [13]; at 1.2 µM 9% | [14]; at 1.2 µM 9% | [15]; at 1.2 µM 12% | [1]; at 1.2 µM -3% | [1]; [16] 12% | [2]; at 1.2 µM 21% | [3]; [16] 8% | [4]; at 1.2 µM -9% | [4]; at 3.7 µM 40% | [5]; [16] -4% | [6]; at 1.2 µM 2% | [6]; [16] 25% | [7]; at 1.2 µM 17% | [8]; at 1.2 µM -11% | [8]; at 3.7 µM 58% | [9]; at 1.2 µM 15% | [10]; [16] -39% | [11]; at 1.2 µM -6% | [11]; at 3.7 µM 58%

On1cnc(=S)c2[nH]cnc21
inactive: [12]; at 1.2 µM -28% | [12]; at 3.7 µM -27% | [12]; at 11.0 µM -29% | [12]; at 33.0 µM -26% | [12]; at 100.0 µM -35% | [13]; at 1.2 µM -31% | [13]; at 3.7 µM -33% | [13]; at 11.0 µM -30% | [13]; at 33.0 µM -39% | [13]; at 100.0 µM -42% | [14]; at 1.2 µM -23% | [14]; at 3.7 µM -39% | [14]; at 11.0 µM -11% | [14]; at 33.0 µM -37% | [14]; at 100.0 µM -41% | [15]; at 1.2 µM -63% | [15]; at 3.7 µM -33% | [15]; [16] 24% | [15]; at 11.0 µM -65% | [15]; at 33.0 µM -62% | [15]; at 50.0 µM -7.05% | [15]; at 100.0 µM -55% | [1]; at 1.2 µM 31% | [1]; at 3.7 µM 9% | [1]; [16] 15% | [1]; at 11.0 µM 11% | [1]; at 33.0 µM -2% | [1]; at 50.0 µM 1.85% | [1]; at 100.0 µM -1% | [2]; at 1.2 µM -32% | [2]; at 3.7 µM -26% | [2]; at 11.0 µM -34% | [2]; at 33.0 µM -28% | [2]; at 100.0 µM -14% | [3]; [16] 36% | [3]; at 50.0 µM 9.3% | [4]; at 1.2 µM 23% | [4]; at 3.7 µM 9% | [4]; at 11.0 µM -10% | [4]; at 33.0 µM 19% | [4]; at 100.0 µM 11% | [5]; [16] 13% | [5]; at 50.0 µM 1.85% | [6]; at 1.2 µM -29% | [6]; at 3.7 µM -6% | [6]; [16] 17% | [6]; at 11.0 µM -17% | [6]; at 33.0 µM -3% | [6]; at 50.0 µM -6.65% | [6]; at 100.0 µM -8% | [7]; at 1.2 µM 2% | [7]; at 3.7 µM -6% | [7]; at 11.0 µM -11% | [7]; at 33.0 µM -4% | [7]; at 100.0 µM -19% | [8]; at 1.2 µM -6% | [8]; at 3.7 µM -14% | [8]; at 11.0 µM -28% | [8]; at 33.0 µM -29% | [8]; at 100.0 µM -37% | [9]; at 1.2 µM -22% | [9]; at 3.7 µM -26% | [9]; at 11.0 µM -16% | [9]; at 33.0 µM -44% | [9]; at 100.0 µM -32% | [10]; [16] 60% | [10]; at 50.0 µM 7.7% | [11]; at 1.2 µM -40% | [11]; at 3.7 µM -33% | [11]; at 11.0 µM -55% | [11]; at 33.0 µM -61% | [11]; at 100.0 µM -67%
active: [15]; [17] 74% | [1]; [17] 99% | [3]; [17] 100% | [5]; [17] 97% | [6]; [17] 99% | [10]; [17] 98%
